# Pf growth 48h = Primary qHTS for delayed death inhibitors of the malarial parasite plastid, 48 hour incubation; P. falciparum luciferase growth in erythrocytes, 48 h; Potency, µM (doses to about 28.7 µM), without a hit: at the highest dose activity change, negative = inhibition, actives largely listed as inhibitors; 310,000 compounds, 5.9% hits; AID 504832, 2011; note: % is set by controls: 0 for no effect and ±100 for the full control effect
#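 A one-generation exposure of luciferase-tagged malaria parasites in RPMI 1640/Albumax erythrocyte culture, 37 C and 5% CO2. Inhibition is inferred from decreased luminescence after adding detection reagent.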
# Pf growth 96h = Primary qHTS for delayed death inhibitors of the malarial parasite plastid, 96 hour incubation. P. falciparum luciferase reporter growth, 96 h. Potency, µM (doses to about 28.7 µM), for the others: top-dose activity change, negative = inhibition, actives largely listed as inhibitors. 320,000 compounds, 6.9% hits. AID 504834, 2011; note: % is set by controls: 0 for no effect and ±100 for the full control effect
#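 96 h incubation, 37 C, 5% CO2, of luciferase-reporter P. falciparum-infected RBCs (2% hematocrit, 0.05% parasitemia final) with test compounds; endpoint luminescence.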
# SARS PLpro yeast = qHTS of Yeast-based Assay for SARS-CoV PLP. Potency, µM (doses to about 32.9 µM), without a hit: top-dose activity, positive = growth rescue, usual class: activators. S. cerevisiae expressing SARS-CoV PLpro, growth rescue. 330,000 compounds, 0.19% hits; calls by dose curve; note: 0% is about no effect; nearly all actives have a fitted effect of over 55% in size
# AMA1-RON2 inh = qHTS for Inhibitors of AMA1-RON; Towards Development of Antimalarial Drug Lead: Primary Screen; Plasmodium falciparum AMA1 (3D7) - RON2 peptide interaction; AlphaScreen AMA1-biotinylated RON2 peptide binding; Potency, µM (series often up to 58.2 µM), for the others: top-dose activity change, negative = inhibition, actives largely listed as inhibitors; 360,000 compounds, 0.2% hits; AID 720542, 2013;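 note: 0% = vehicle wells and -100% = peptide control; nearly all actives have a fitted effect of over 45% in size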
#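 AMA1 (3D7) with his tag at 25 nM final met compounds first, then biotinylated RON2 peptide at 25 nM; detection used donor plus acceptor beads, 10 µg/mL apiece, read by AlphaScreen after 30 min at room temperature.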
# Starred values were filed as active, the others as inactive; ? = inconclusive; nt = no result shown; [ ] = remark or other dose. This is a sample that favours compounds with a hit; in the whole collection about 9.4% have one here. Unless noted, calls come from the whole dose curve; as a rule, active = well fitted curve in the direction sought with a large enough effect; inconclusive = small, poorly fitted or top-dose-only effect, or another doubt; inactive = no such curve, though single readings can be large; an effect the other way counts as inactive or inconclusive. Potency is the fitted concentration of half-maximal effect.
SMILES,Pf growth 48h,Pf growth 96h,SARS PLpro yeast,AMA1-RON2 inh
COc1ccc(C(C(=O)NC2CCCC2)N(C(=O)c2ccco2)c2ccc(OC)c(OC)c2)cc1 (centres undefined),?,?,2%,-3%
Cn1c(=O)cc(Nc2ccc(Cl)cc2)[nH]c1=O,-13%,-7%,2%,1%
CCOC(=O)CNS(=O)(=O)c1cc(-c2n[nH]c(=O)c3ccccc23)ccc1C,10%,nt,-1%,6%
CC(n1cnnn1)C12CC3CC(CC(C3)C1)C2 (centres undefined),?,1.7µM*,-2%,11%
CCn1c(=O)c(C(=O)NNC(=O)c2cccc(Cl)c2)c(O)c2ccccc21,22%,28%,8%,91%
N#Cc1ccccc1OCC(=O)OCC(=O)c1ccc[nH]1,-9%,8%,6%,7%
Cc1ccc(OCC(=O)Oc2cccc(C)c2C)cc1,41%,12µM*,-7%,10%
COc1ccc(-c2nn(-c3ccccc3)cc2CNC[C@H]2O[C@@H](n3cnc4c(=O)[nH]c(N)nc43)[C@H](O)[C@@H]2O)cc1,nt,nt,nt,-6%
Cc1cc2oc(=O)cc(CN3CCN(Cc4ccccc4)CC3)c2cc1O,9.3µM*,?,2%,-3%
Cc1ccc(S(=O)(=O)Nc2cccc3ncccc23)cc1,?,?,-1%,11%
COc1ccc(C2c3ccc(O)cc3Oc3ncn(Cc4ccco4)c(=N)c32)cc1OC (centres undefined),?,-30%,0%,-16%
CN1CCN(c2ccc(Cl)cc2NC(=O)CN2C(=O)NC(C)(c3ccccc3)C2=O)CC1 (centres undefined),2.9µM*,?,-5%,43%
CC(=O)NCc1ccc(C(=O)CCl)s1,4.1µM*,?,15%,-3%
Cc1cccc(Cn2c(C)nc3c(N)c(C)c(C)cc32)c1,10µM*,?,3%,-23%
CN(C(=O)c1cccc(N2C(=O)C3CC=CCC3C2=O)c1)C1CCCCC1 (centres undefined),?,10µM*,-8%,-5%
CC(OC(=O)Cc1c(F)cccc1Cl)C(=O)NC1CCCCC1C (centres undefined),-26%,?,-1%,-11%
O=C(Nc1cccc(F)c1)/C(=C\c1ccco1)NC(=O)c1cccs1,1%,1%,-9%,2%
CCN1C(=O)/C(=C\c2nc3ccccc3c(=O)n2-c2ccccc2)c2ccccc21,10µM*,-2%,7%,0%
Cc1cccc(NC(=O)c2ccc(C3SCC(=O)N3CCc3ccccc3)cc2)c1C (centres undefined),nt,8.3µM*,0%,-11%
CCCN(CC(=O)Nc1ccccc1C)C(=O)Cc1c(C)nc2ccccc2c1C,10µM*,?,-4%,-7%
O=C(NC(Cc1ccccc1)C(=O)O)/C(=C/c1ccccc1)NC(=O)c1ccco1 (centres undefined),25%,5.2µM*,0%,6%
O=C(Nc1ccc(C(=O)N2CCCC2)cc1)c1ccccc1,nt,nt,nt,-4%
O=C(Nc1ccc(S(=O)(=O)N2CCCCC2)cc1)c1ccco1,?,-8%,1%,-3%
COc1ccc(-c2ccc(=O)n(CC(=O)Nc3ccc(C(=O)NC4CC4)cc3)n2)cc1OC,-5%,nt,-1%,-4%
COc1ccc(C(=O)Nc2cc3c(cc2N2CCOCC2)n(C)c(=O)n3C)cc1OC,?,?,1%,14%
SMILES,Pf growth 48h,Pf growth 96h,SARS PLpro yeast,AMA1-RON2 inh
COc1ccc(OC2C(=O)N(Cc3ccc4c(c3)OCO4)C2c2sccc2C)cc1 (centres undefined),?,4.1µM*,-5%,-2%
CCN(CC)C(=O)COc1coc(CN2CCN(c3cccc(Cl)c3)CC2)cc1=O,-12%,8.3µM*,0%,-6%
O=C(NCCCn1ccnc1)/C(=C/c1ccco1)NC(=O)c1cccs1,3%,14%,0%,-4%
COc1ccc(OC)c(NC(=O)C2CCCCC2)c1,2%,19%,7%,-11%
CCOC(=O)C1(CCCc2ccccc2)CCN(S(C)(=O)=O)CC1,322%,?,0%,6%
Cc1sc(NC(=O)c2ccco2)c(CN2CCC(C)CC2)c1C,nt,?,-15%,-7%
O=C(/C=C/c1cccc([N+](=O)[O-])c1)NC(=S)Nc1cccc(NC(=O)c2ccccc2Cl)c1,13µM*,3%,-1%,-4%[2.32 µM]
Cc1oc(-c2ccccc2Cl)nc1CS(=O)CC(=O)NCc1cccs1 (centres undefined),nt,-17%,2%,-1%
O=C(O)CCC(=O)N1CCc2cc(S(=O)(=O)NCc3ccc(Cl)cc3)ccc21,10%,12µM*,0%,7%
COc1cc2c(cc1OC)CN(C(=O)c1ccc([N+](=O)[O-])o1)CC2,?,4.1µM*,-4%,-3%
Cc1onc(-c2c(F)cccc2Cl)c1C(=O)NC1CC1,13%,21%,0%,-1%
Cc1cccc(NC(=O)C2CCN(S(=O)(=O)c3c(C)[nH]c(=O)[nH]c3=O)CC2)c1,46%,13µM*,-41%,12%
Cn1nnnc1Sc1ncnc2scc(-c3ccc(Br)cc3)c12,nt,nt,4%,nt
CNC(=O)c1c(NC(=O)c2ccc(S(=O)(=O)N3CC(C)OC(C)C3)cc2)sc2c1CCN(C(C)C)C2 (centres undefined),?,-7%,-3%,4%
COc1cccc(C(=O)N2CCC[C@H]2C(=O)N2CCC[C@H]2C(=O)N(C)Cc2ccccc2)c1,nt,nt,nt,5%
CCCCCC(=O)N1CCN(CCN=CC2=C(O)CC(c3ccc(OC)c(OC)c3)CC2=O)CC1 (centres undefined),9%,nt,8%,10%
CCc1nnc(NC(=O)c2ccc(S(=O)(=O)NCC(C)C)cc2)s1,9%,1.7µM*,4%,2%
O=C(CSc1cccc[n+]1[O-])c1cc(Cl)ccc1Cl,?,0.83µM*,-18%,77%
Cc1ccsc1/C=N\NC(=O)c1n[nH]c2c1CCC2,49%,10µM*,-14%,-6%[11.6 µM]
CC1CCC(NC(=O)N(CCCl)N=O)CC1 (centres undefined),5.4µM*,6.7µM*,nt,7%
CC1(C)C(=O)C=C[C@]2(C)[C@H]3CC[C@@]4(C)[C@H](c5ccoc5)OC(=O)[C@H]5O[C@]54[C@]3(C)[C@H](O)C[C@@H]12,12µM*,8.3µM*,-34%,-8%
CC(C)C[C@@H](COCc1ccc(F)cc1)N1CCN(C(=O)c2cccc(C(F)(F)F)c2)CCC1=O,nt,nt,nt,4%
Cc1cccc(Cn2c(Sc3nc(C)cs3)nc3c2c(=O)[nH]c(=O)n3C)c1,-21%,1.7µM*,0%,-1%
CN(C(=O)COC(=O)c1cc2ccccc2cc1O)c1ccccc1,nt,nt,3%,2%
C/C(=N\Nc1ccc(S(=O)(=O)Nc2ccccc2)cc1[N+](=O)[O-])c1ccncc1,10µM*,?,0%,nt
COc1cc(C)cc2oc(=O)c(CC(=O)N3CCN(C(=O)C4COc5ccccc5O4)CC3)c(C)c12 (centres undefined),?,1%,-5%,-2%
N#CC[n+]1cc(-c2ccc(Cl)cc2)n2c1CCC2,?,-8%,-9%,14%

# Screens: PubChem BioAssay, National Center for Advancing Translational Sciences (NCATS)
